Pf growth 48h = Primary qHTS for delayed death inhibitors of the malarial parasite plastid, 48 hour incubation. P. falciparum luciferase growth in erythrocytes, 48 h. Potency, µM (highest dose often 28.7 µM), most hits filed as inhibitors. 310,000 tested, 5.9% active
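A one-generation exposure of luciferase-tagged malaria parasites in RPMI 1640/Albumax erythrocyte culture, 37 C and 5% CO2. Inhibition is inferred from decreased luminescence after adding detection reagent.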
Marburg entry inh = qHTS for inhibitors of binding or entry into cells for Marburg Virus. Marburg virus pseudotyped entry inhibition, cell reporter. Potency, µM (titrated, usually from 37.8 µM), most hits filed as inhibitors. 300,000 tested, 1.8% active. AID 540276, 2011; calls by dose curve; tested in HEK293 cells
Pf growth 96h = Primary qHTS for delayed death inhibitors of the malarial parasite plastid, 96 hour incubation | P. falciparum luciferase reporter growth, 96 h | Potency, µM (series often up to 28.7 µM), most hits filed as inhibitors | 320,000 tested, 6.9% active | AID 504834, 2011
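96 h incubation, 37 C, 5% CO2, of luciferase-reporter P. falciparum-infected RBCs (2% hematocrit, 0.05% parasitemia final) with test compounds; endpoint luminescence.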
HCV inhibitor = qHTS Assay for Inhibitors of Hepatitis C Virus (HCV); Huh7.5.1 HCVcc-Cre infection, luciferase reporter, 44 h; Potency, µM (titrated, usually from 41.8 µM), actives largely listed as inhibitors; 340,000 tested, 3.4% active; AID 651820, 2012
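Compounds are dispensed onto cells plated 4 h earlier at 1,000 per well, with HCVcc-Cre virus (about 0.5 moi) added next. Following 44 h of culture, luminescent signal is measured for 15 sec after 15 min with substrate at room temperature.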
LASV entry inh = qHTS for Inhibitors of binding or entry into cells for Lassa Virus. 300,000 tested, 1.2% active. Potency, µM (series often up to 37.9 µM), hits mostly inhibitors. Lassa virus pseudotype entry inhibition, cell reporter; calls by dose curve; tested in HEK293 cells; note: nearly all actives have a fitted effect of over 50% in size
HCMV antiviral = qHTS Assay for inhibitors of the human cytomegalovirus (HCMV). HFF cells, HCMV-luciferase reporter, 72 h; active compounds read low. activity change, negative = inhibition, % at 57.5 µM. 410,000 tested, 4.5% active; in the data active = activity change below about -60%; inconclusive = no clear call, values can overlap the other calls; inactive = above about -39%
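Screen run at 2 compound doses on HFFs infected with reporter HCMV, MOI 1 PFU/cell. Luciferase activity from cell lysates at 72 h post infection gave inhibition relative to buffer-only and Salinomycin wells.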
A number is an active result; 0 = inactive; ? = inconclusive; - = no result given; [ ] = remark or other dose. Hits are enriched below; roughly 14% of the tested compounds scored in any of these assays. Unless noted, calls come from the whole dose curve; as a rule, active = well fitted inhibition curve with a large enough effect; inconclusive = small, poorly fitted or top-dose-only effect, or another doubt; inactive = no such curve, though single readings can be large or run the other way.

SMILES	Pf growth 48h	Marburg entry inh	Pf growth 96h	HCV inhibitor	LASV entry inh	HCMV antiviral
COc1ccccc1OCC(=O)NN=C(Cc1ccccc1)Cc1ccccc1	?	?	?	?	0	-63
COc1cc(/C=C(\C#N)C(=O)N2CCOCC2)ccc1OCc1ccccc1	0	0	0	0	-	0
NC(=S)N/N=C/c1ccccc1OC(=O)/C=C/c1ccccc1	?	-	?	0	-	-110
O=C(COc1ccc(Br)cc1Cl)NC1CCCCC1	0	?	0	?	0	?
C[C@H]1O[C@@H](O[C@H]2[C@@H](O)C[C@H](O[C@H]3[C@@H](O)C[C@H](O[C@H]4CC[C@@]5(C)[C@H](CC[C@@H]6[C@@H]5CC[C@]5(C)[C@@H](C7=CC(=O)OC7)CC[C@]65O)C4)O[C@@H]3C)O[C@@H]2C)C[C@H](O)[C@@H]1O	?	0.058µM	4.15µM	0[8.37 µM]	0.206µM	-
COc1ccc(N2CCN(C(=O)CSc3nc4[nH]ncc4c(=O)n3-c3ccc(Br)cc3)CC2)cc1	?	-	0	?	-	-63.4
O=C(Nc1ccc(-c2csc(-c3ccccc3)n2)cc1)c1ccccc1Cl	?	?	?	?	0	-67
CCOC(=O)c1ccc(Nc2ccc(-c3ccc(OC)c(OC)c3)nn2)cc1	12µM	?	0	?	?	0
CC1(C)CC(=O)C2=C(C1)Oc1ncn(CCCO)c(=N)c1C2c1ccccc1 (stereo not drawn)	0	0	0	0	0	?
COC(=O)c1ccc2c(c1)SC1=C(CCCC1=O)N2	?	0	?	?	0	0
NNc1nc2sc3c(c2c(=O)n1Cc1ccccc1)CCC3	0	0	0	?	0	0
COc1ccc2c(c1)c(=O)c(S(=O)(=O)c1ccccc1)cn2CC(=O)Nc1ccc(C)c(Cl)c1	-	0	-	-	0	0
O=C(COC(=O)c1cc([N+](=O)[O-])ccc1N1CCOCC1)Nc1ccc(Cl)cn1	0	?	?	?	0	-102
CC(C)C[C@H]1CN([C@@H](Cc2ccccc2)CN2CCC[C@H]2CN2C(=O)C(=O)NC[C@@H]2Cc2ccc(O)cc2)C(=O)C(=O)N1CC1CCCCCC1	-	-	-	-	-	-87
C/C(=N\NC(=O)c1ccc(CN2CCOCC2)cc1)c1cccc([N+](=O)[O-])c1	0	?	?	?	0	0
COc1ccccc1-n1ncc2c(=O)[nH]c(SCC(=O)Nc3ccc(Cl)cc3)nc21	-	-	-	-	0	0
Cc1ccc(C(C)NC(=S)NC2CCCCC2)cc1C (stereo not drawn)	10.4µM	-	10.4µM	-	-	-75.2
N=c1ccn(Cc2ccc(Cl)c(Cl)c2)cc1	0.59µM	?	0	3.5µM	0	-97
CC(=O)Oc1cccc(C)c1	0	-	0	-	-	-
CCOc1ccc(-c2nc(N)ncc2-c2ccccc2)c(O)c1	?	?	?	10µM	0	0
CN1CCN(C(=O)c2ccc3c(c2)NC(=O)/C(=C/c2ccccc2)S3)CC1	?	-	?	11µM	-	-69
CCOc1ccc(S(=O)(=O)N2CCC(C(=O)OC(C)C(=O)N3CCOCC3)CC2)cc1 (stereo not drawn)	0	0	0	0	0	0
O=C(COC(=O)c1ccccc1)Nc1ncc([N+](=O)[O-])s1	-	0	-	0	?	0
N#C/C(=C\c1cn[nH]c1-c1ccc(Cl)cc1)C(=O)NC1CC1	0	0	0	0	?	-
O=C(Nc1ccc(F)cc1)c1ncn(-c2ccccc2)n1	-	?	-	-	?	0
COc1ccc(OC)c(NC(=O)c2cccnc2Sc2cc(C)ccc2C)c1	10.4µM	0	?	?	?	0
